Data: the supplement of paper PMC3334620
Over roughly 33,000 sequences, “E-score (-0.5 to 0.5)” has its median near -0.04; the highest 2% begin near 0.36. The full list was thinned out, with the highest values kept by preference.

Molecular target: T1, Hmlalpha2 (UniProt P0CY09)
T1 sequence: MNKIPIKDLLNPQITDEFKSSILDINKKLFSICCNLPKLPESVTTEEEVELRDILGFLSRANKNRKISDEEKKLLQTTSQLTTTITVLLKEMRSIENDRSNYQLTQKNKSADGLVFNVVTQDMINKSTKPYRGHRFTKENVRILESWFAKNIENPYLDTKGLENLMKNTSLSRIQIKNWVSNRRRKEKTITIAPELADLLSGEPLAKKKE
Test: PBM E-score (8-mer binding enrichment) (E-score (-0.5 to 0.5)); higher = stronger / more preferred TF binding
Details: protein concentration: 200 nM; construct: GST-full length
Procedure, shortened: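 Masliner-normalised scans of fluorescent anti-GST signal were the basis for scoring. That signal came from GST-tagged yeast transcription factors applied at about 100-200 nM to double-stranded universal all-10-mer Agilent arrays on fresh or once-stripped slides. Each ungapped eight-base word, pooled with its reverse complement, received an E-score from the Universal PBM Analysis Suite.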

Sequence	PBM E-score
AATTAGAA	0.0299
GCATGTTA	0.464
GGTTTATA	0.101
CACTGCGA	-0.0249
AGCTAACG	0.117
GCGCCAGA	-0.138
CTGCCATC	-0.239
ACGTATTG	0.292
GTACACCA	0.089
GGGGAGTA	-0.225
CGCGTTAG	0.3
ATGTATAA	0.395
AGAATACC	0.0773
ATTAGTAA	0.206
CTACAACA	0.283
ATTTAACG	0.355
ATTAACGC	0.372
ACACGCAG	0.313
CACGCCCC	0.0158
AGTGTAGA	0.171
ATGTATAG	0.362
AGTGTACA	0.301
CCATGTTC	0.275
CGAAGAGC	-0.12
ACACGACG	0.42

Sequence	PBM E-score
GACCTCCA	-0.0969
AACATAAG	0.391
ACAATTAA	0.214
CCTAGGAA	-0.125
ATGTAGTC	0.37
AGTACAGG	0.134
CCAACACG	0.375
CATAATAA	0.281
GTACACGA	0.425
AAGCCCTA	0.0656
CTTGTGTC	0.0968
GACCTTGC	-0.356
AGTGTTCA	0.00891
ATACACCG	0.145
TGTTTTAA	0.382
ACATTACT	0.303
ACACGAGA	0.291
ATCCACAT	0.158
GATGTATA	0.237
AAGCGTAT	0.0488
ATGATTAC	0.326
CAGGCGAA	0.0909
CGCGTGTA	0.458
CCACACGG	-0.0191
AAGATCAC	-5e-05

Sequence	PBM E-score
AACTACAT	0.392
CTCGTGTA	0.434
AAATACAA	0.347
CGTTACAG	-0.0046
AGCAAGTC	-0.0673
CAATCGGC	-0.156
CAGATTTC	-0.132
CTTACGTA	0.307
GGAGTGTA	0.18
CTAAACAC	0.296
ACATGAAC	0.366
ATGGGTTG	0.0606
AAAGAAAT	0.175
AGCTGTTA	0.0595
CAAGAGCA	-0.00496
ACTGTTCG	0.0673
GCAATCTA	0.119
CTTCAATA	0.173
TCACAACA	0.324
CGATTACG	0.274
ACTTACAT	0.43
CTGTAACA	0.223
ATGTTGTG	0.362
CGTAACAA	0.228
AGGTCGGA	-0.164

Sequence	PBM E-score
ACAACACT	0.248
CCTTGGGC	-0.362
GCGTAATA	0.373
AGGGTGAC	-0.182
CTATAACA	0.335
ACACGCCC	0.371
TATGTTCA	0.316
AAACGGGT	0.153
GCCGTGTA	0.432
GGATGACC	-0.218
ACGGTGTA	0.205
ATGTCATA	0.311
ATGCTGTA	0.136
TCTACACA	0.445
GTGCATGA	0.0341
TTTACAAA	0.412
GTGTATTA	0.421
TGATTAAA	0.133
ATCATGCA	-0.0495
GCATTACC	8e-05
CACATAAA	0.259
CGTGTTCA	0.369
GATAACGC	0.199
AGATTTAT	0.0596
ACTAACAC	0.293

Sequence	PBM E-score
AATCCGGT	-0.0356
AAAACATC	0.311
CCATTACA	0.435
CTGTAGAC	0.104
GCAGTTTA	0.00455
CGTGTTAG	0.431
AGCACCCA	-0.176
CGTGTAGA	0.482
ATGGCAAG	-0.153
AGCATAGC	0.0169
GTATGTTA	0.414
GCTTTACC	0.21
AACATACT	0.255
CGATTACA	0.461
AACAACAG	0.108
AGACGATC	-0.29
CATTCTGA	-0.213
GTAATAAC	0.392
CGACATAG	0.139
GGAATACA	0.431
AATCAACC	-0.103
AAGGGCTC	-0.21
TCTTAAGA	-0.132
AAGTACAA	0.199
CGTGTACC	0.326

Sequence	PBM E-score
GGCAGCCC	-0.418
CCAGGCAA	-0.265
CTCTGTTA	0.23
GGTAAGCA	-0.0728
ACGCTTGC	-0.0163
GAGTGTAC	0.0265
GCGTGTCC	0.142
GGCGCGTA	0.255
CGCGTTAA	0.427
GAGCGCCA	-0.25
ATGTAGTG	0.332
GTGTTGAA	0.398
GCTTACAA	0.275
CACATGTC	0.22
GCACGACC	-0.188
CTTACAGA	0.0289
AGAATACA	0.366
CTATTCCC	-0.203
GCAACATA	0.219
AAAGCACA	0.123
GCCATGCA	0.0965
ATCTACAT	0.452
TCTAAGCA	-0.0643
AGCGCGCA	0.0691
ACACGACA	0.412

Sequence	PBM E-score
AACATAGG	0.38
AGCTCTTC	-0.21
AGAACACA	0.268
CGCTCTCA	-0.165
ACACGCTG	0.355
CCTACACA	0.266
ACTACACC	0.166
TAATATTA	0.379
ATCACGAT	-0.0443
AGACGACG	-0.129
GACCGTCC	-0.302
AACATAAC	0.403
ATAAGCAG	-0.00191
AATACGTA	0.317
ACACAGCG	0.424
GAGTTAAC	0.234
ATAACACC	0.259
CTGCGCGC	-0.00351
CCTATGTC	0.0957
AACATTAC	0.332
TCCTGCAA	-0.15
TCAAGCCA	-0.0161
AAGCCAAC	0.00741
CCGTAATA	0.159
ATAGCAGA	0.00582

Sequence	PBM E-score
CGTCCACA	-0.0612
GTCAAGTA	0.201
GATGTCAA	0.194
ATGAGGCC	-0.277
ATATTACC	0.187
ACATGTAC	0.412
CTTCAACA	0.341
ATTAACAA	0.415
AGTACAAA	0.161
AAACATCC	0.17
CTGCGTAC	0.186
ATTAAAAA	0.249
AGGTAAGC	-0.198
GAATTTGA	-0.109
CCCTTAAA	-0.0696
TTGTTAAA	0.359
TCGACAGA	-0.0778
ATTACGAA	0.289
CTGAAAAC	0.1
AAATTTAG	0.0397
AAATTTAC	0.375
CATCTGAG	-0.137
ACATGTGG	0.312
AACACTAT	0.231
AGCGGCTA	-0.0688

Sequence	PBM E-score
CAGTTCTC	-0.179
CTGTTAAC	0.304
GTGTAACA	0.411
CGGTTACA	0.367
CACGTAAG	0.244
GGCTTATA	-0.0133
ATCAACAT	0.44
ACTTGTTA	0.259
CCCTATCG	-0.272
CCACTACA	0.212
AAGCATGG	-0.112
GGTGTATA	0.0823
AAAACACA	0.333
ATGTAATC	0.478
CCTATTCA	-0.319
GAATACAA	0.352
AAGTAGAG	0.018
GGTGTTAC	0.223
TAAGTGGA	0.0716
GCGATGTA	0.366
CTGCGTTA	0.226
CATTAGAG	-0.127
AGCCACCG	-0.248
CTATGAAG	-0.149
AGACACAA	0.172

Sequence	PBM E-score
ACACATAT	0.317
GCATTACA	0.428
AGGAAGAT	-0.192
AAACACAC	0.34
CAAGAATG	-0.0486
ATTTACTC	0.301
ATGAGGCG	-0.102
GTTAAAAC	0.343
CCACGACA	-0.103
AAAGAATC	-0.124
CCTTAACA	0.291
TCGCGTAA	0.45
GGAATCTA	-0.132
AGTGTTAG	0.0767
CGCCACCG	-0.296
GTATAAGA	0.116
CCTAATCA	0.0766
AACCTCAA	0.0617
ATAAAAAG	0.19
ACCACGTA	0.254
AAGTTTCC	0.0351
ATCCGTGG	-0.229
GCGTTAAA	0.366
AGGCCAAG	-0.247
CCACACAC	0.0345

Sequence	PBM E-score
ACACTACA	0.397
CCTTTACG	0.223
AGGTAATG	0.226
GCGTATAA	0.337
CTGTTTAA	0.11
AAAATCGT	0.0614
ATGAACAT	0.323
CCATGAAC	-0.0422
GAGTAATA	0.286
ACGATTAC	0.383
AATACACG	0.473
CCAAGCGC	-0.0307
ATCTCACC	-0.126
CGACAATC	-0.19
CATTCTCG	-0.0595
TAATACAA	0.375
GGTATTAA	0.083
ATTGCCCC	-0.315
CTTGTGAA	0.182
AAACATAG	0.291
CAAACACA	0.334
AATTACAA	0.436
AATCAACA	0.37
CACTACAC	0.394
ATACACGG	0.445

Sequence	PBM E-score
CGAATCGC	-0.169
ATAAACAG	0.0861
ACTGTCGC	-0.165
ATGTTAGC	0.342
CAAATCTG	-0.0335
CTTGAATC	-0.0387
ACCTAACT	0.00114
CATTTACC	0.144
AAGTTAAC	0.303
ACATAACG	0.368
ACAGGGAA	0.0611
ATGCGAGG	-0.117
AAGTCGCG	0.111
CCATGTGC	0.0482
ATACGCCA	-0.109
GGTTGAAA	-0.0197
ACGTTATA	0.275
CTTACACC	0.0787
TTTCAAAA	0.17
AATACAGC	0.0849
CCGCCAAA	-0.105
ATTTAACA	0.429
CGGTGGTA	-0.0335
GACACGAC	0.394
ACTTAACT	0.159

Sequence	PBM E-score
CTACATGA	0.421
CTAGGCGC	-0.158
ACATATGT	0.369
AGGAGATG	-0.157
CCGCATAC	0.0261
CTTTGTAC	0.2
CCCTGGGC	-0.302
GATTACAA	0.438
ATATAACC	-0.0903
ATGCTAAG	0.027
CCTGTAAC	0.093
ACGTAAAT	0.376
AACCCTAC	-0.0838
GCCAGACA	-0.163
AGTGTGTC	0.174
CCATTACC	-0.0103
ATCTACTA	0.193
CGAAACTC	-0.242
CACGTTAG	0.113
ATGCGTAA	0.375
GCATGACA	0.188
CATGTAAC	0.456
GAATGGTA	0.232
CGATGTAC	0.221
AATTAACT	0.173

Sequence	PBM E-score
AGGTGTAA	0.317
ACCATGCA	0.106
CTTTAACA	0.363
ATACATAC	0.386
GTGCGTAA	0.406
GTTACTGA	0.171
ACCACCAG	-0.148
ATCAAAAA	0.0225
TAGTCGCA	-0.085
AGTGCTCG	-0.187
AAGGCTTC	-0.116
GCTAACAC	0.366
ATTACAGC	0.141
AATTACCA	0.273
GACATATA	0.163
GGACCTTA	-0.238
GTTTACTA	0.356
ACACCTAG	-0.163
AATGTATC	0.284
